Assay results from PubChem BioAssay (NCI).
This is part of a sample that, as a whole, favours compounds with a hit. Of some 79,000 tested, about 15% had one in any assay. Unmarked numbers belong to inactive results. The source made the active and inactive calls. Rule as the data show it: active = growth inhibition above about 70%; inactive = the rest.

assay: NCI Yeast Anticancer Drug Screen. Data for the sgs1 mgt1 strain (AID 161);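 also: 0% = growth of cultures given vehicle only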; settings: S. cerevisiae sgs1 mgt1 strain, at 50.0 µM, stronger effect = higher value
Protocol: Growth inhibition of yeast strains with defined genetic alterations is measured as a screen for potential anti-cancer activity. Selected strains with alterations in DNA damage repair or cell cycle control were exposed to compounds and growth inhibition was measured relative to vehicle treated controls. The strain used in this assay is sgs1 mgt1

SMILES	growth inhibition
Oc1ccc(N=Nc2ccc(Br)cc2)c(O)c1	30.2%
Oc1ccccc1-c1nnco1	0.35%
COC(=O)c1ccc(C(C)C)cc1	-1.35%
COc1ccccc1NC(=O)C1=C(C)NC(C)=C(C(=O)Nc2ccccc2OC)C1c1cccc([N+](=O)[O-])c1	-8.05%
CCCCCCCO	-28.8%
CCOC(=O)/C(=C/c1ccc(OC)cc1)N(CC)CC	-17.4%
CCOC(=O)CCCC(=O)OCC	1.65%
COc1cc2c3c(n(C)c(=O)c2cc1OC)-c1cc2c(cc1C3=O)OCO2	-1.5%
O=S(=O)(Cc1ccccc1)c1ccccc1	2.1%
O=C(O)/C=C/c1ccc2c(c1)CCC2	48.4%
CC(C)C(C#N)(C(C)C)C(C)C	4%
CC(=O)NCc1cc(C)c(C)cc1C	1.25%
C/C(=N\NC(=O)c1ccccc1N)c1ccccc1O	26.6%
O=[N+]([O-])c1ccccc1N=Nc1ccc(O)cc1O	31.9%
OCCN1CCOCC1	1.4%
CO[C@H]1C[C@@H]2CC[C@@H](C)[C@@](O)(O2)C(=O)C(=O)N2CCCC[C@H]2C(=O)O[C@H]([C@H](C)C[C@@H]2CC[C@@H](O)[C@H](OC)C2)CC(=O)[C@H](C)C=C(C)[C@@H](O)[C@@H](OC)C(=O)[C@H](C)C[C@H](C)/C=C/C=C/C=C1C	89.8% (active)
O=S(=O)(O)c1ccc(O)c2ccccc12	0%
COc1cc(/C=N\Nc2ccccc2)ccc1OC(=O)c1ccccc1	41.4%
c1ccc(Cc2ccccc2)cc1	-21.8%
O=C1C=C(O)C(=O)C=C1O	14.9%

SMILES	growth inhibition
Cc1ccccc1N=C(c1ccccc1)C1C(=O)c2ccccc2C1=O	42.2%
O=c1[nH][nH]c(=O)c2cc([N+](=O)[O-])ccc12	1.7%
CC(C)=NNC(N)=S	-23.9%
N#CCc1ccc([N+](=O)[O-])cc1	-13.5%
CCNc1nc2c(cnn2C)c(=O)[nH]1	4.4%
Clc1ccc(-c2nnc(-c3cccc4ccccc34)o2)cc1	-29.4%
Cc1nc2ccccc2c(C(=O)O)c1O	1.5%
COc1ccc(C(C)C=O)cc1 (stereo not given)	-30.3%
CCOC(=O)CSc1c([N+](=O)[O-])ncn1C	8.75%
CC(=Nc1ccccc1)C1=C(O)C(Cc2cccc(F)c2)NC1=O (stereo not given)	13.6%
CCCCCCCCCCC1CO1 (stereo not given)	-7%
COCCCNC(=O)c1nnn2c1nc(N)c1cc(Cl)ccc12	25.6%
CC1CCCCN1C(=S)Nc1ccc(S(=O)(=O)N2CCCCC2)cc1 (stereo not given)	-5.75%
COC(=O)Nc1cccc(Cl)c1OC	0.45%
CC(=O)c1ccc(C(C)(C)C)cc1	-12.9%
C#CC(C(C)C)N(CCO)CCCC (stereo not given)	8.3%
O=C1Cc2cc(O)ccc2O1	-48.6%
CC(C)C1CCCCC1O (stereo not given)	-11.5%
FC(F)(F)c1ccc2c(c1)N(CCCN1CCN(C3CC3)CC1)c1ccccc1S2	99.7% (active)
CC1(C(=O)O)NC(C(=O)O)Cc2c1[nH]c1ccccc21 (stereo not given)	3.15%
